This note sets out measurements from PubChem BioAssay (NCI).

Common to all, as to assay: NCI-60 one-dose screen, 48 h (100 = growth as untreated, 0 = no growth, -100 = all killed)
The test system of test [1] is SR leukemia. To be noted: 10 µM unless noted.
In test [2] the test system is RPMI-8226 leukemia. To be noted: 10 µM.
In test [3] the test system is OVCAR-8 ovarian. To be noted: 10 µM unless noted.
Test [4] relates to OVCAR-5 ovarian. To be noted: 10 µM unless noted.
Test [5] relates to OVCAR-4 ovarian. The settings on record: 10 µM unless noted.
Test [6] deals with SK-OV-3 ovarian. The settings on record: 10 µM.
Test [7] has as its system IGROV1 ovarian. The settings on record: 10 µM unless noted.
In test [8] the test system is OVCAR-3 ovarian. To be noted: 10 µM unless noted.
Test [9] deals with HS 578T breast. To be noted: 10 µM unless noted.
The test system of test [10] is NCI/ADR-RES ovarian. The settings on record: 10 µM unless noted.
The test system of test [11] is T-47D breast. To be noted: 10 µM.
Test [12] concerns BT-549 breast. To be noted: 10 µM unless noted.
For test [13], the system named is SW-620 colon. The settings on record: 10 µM unless noted.
The test system of test [14] is MCF7 breast. To be noted: 10 µM unless noted.
Test [15] deals with HCT-116 colon. The settings on record: 10 µM unless noted.
Test [16] concerns HCC-2998 colon. To be noted: 10 µM unless noted.
For test [17], the system named is KM12 colon. The settings on record: 10 µM unless noted.
Test [18] deals with MDA-MB-435 melanoma. To be noted: 10 µM unless noted.

Structures are written as SMILES. About 83,000 compounds went through this panel and 20% of them were active in at least one assay; those are over-represented in the sample as a whole.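 Treatment: one concentration, 48 hours, 96-well format. Scoring: percent growth, with anything below 10 considered active.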 A number with no mark means an inactive call. Activity calls are given as the source filed them.

As to `FC(F)(F)c1cc(CNc2ncc(Br)c(Cl)n2)cc(C(F)(F)F)c1`, the growth is 85.8% in [1]; 88.5% in test [2]; 101% in test [3]; 102% in test [4]; 102% in test [5]; 92.5% in test [6]. Moreover, the growth was 91.7% in [7]; 120% in test [8]; 99.4% in [9]; 93.2% in [10]; 89.8% in test [11]; 83.7% in test [12]. The growth in [13] is 105%; in test [14], 95.7%; in test [15], 90.2%; in test [16], 102%; in test [17] it was 105%.

On to `O=C1c2ccccc2C(=O)c2c(Nc3ccc(CCO)cc3)ccc(O)c21`, for which the growth in [1] is -5.4% (active); in test [2], 46.5%; in test [3], 74.1%; in [4] it was 105%; in test [5] it was 72.5%; in [6] it was 73.5%. Moreover, the growth in [7] was 45.4%; in [8] it was 122%; in test [9] it was -21.7% (active); in test [10] it was 82%; in test [11], 33.2%; in test [12] it was 53.3%. Moreover, the growth is 88.4% in test [18]; 65.8% in [13]; 68.6% in test [15]; 66.8% in test [16]; 76.2% in [17].

On to `O=c1[nH]c(=S)[nH]c(=O)n1Cc1cccc2ccccc12`, for which the growth in test [1] was 102%; in test [2], 106%; in test [3] it was 99.7%; in test [4], 107%; in test [5], 93.4%; in test [6] it was 102%. In addition, the growth is 115% in test [7]; 113% in [8]; 102% in test [9]; 108% in test [10]; 99.5% in [11]; 99.7% in test [18]. For the same molecule, the growth in test [13] was 103%; in test [14], 80.9%; in [15], 102%; in [16] it was 86.5%; in [17], 105%.

Take `CCC(=O)Nc1nnc(Cc2ccc(OC)c(OC)c2)s1`: the growth in [1] is -18.1% (active); in test [2], 15.6%; in test [3], -32.6% (active); in [4], 85.9%; in [5] it was -69.7% (active); in test [6], 24.7%. For the same molecule, the growth is 30.1% in [7]; -45.3% (active) in test [8]; -13% (active) in [9]; 81.3% in test [10]; -18.7% (active) in test [11]; -66.8% (active) in test [12]. Further, the growth was -52% (active) in [18]; 33.8% in test [13]; 15.1% in [14]; -68.2% (active) in [15]; 36.3% in test [17].

Regarding `O=C1C(Cl)=C(NCCCN2CCOCC2)C(=O)c2ccccc21`, the growth in [1] is 39.2%; in test [2], 78.3%; in test [3], 96.1%; in test [4], 111%; in [5], 77.1%; in [6], 102%. Besides, the growth is 56.4% in test [7]; 96.4% in [8]; 99.7% in test [9]; 99.1% in [10]; 102% in test [11]; 97.2% in test [12]. Moreover, the growth was 63.9% in test [18]; 79.2% in test [13]; 74.6% in [14]; 91.3% in [16]; 91.4% in test [17].

As to `COC1(OC)C2(Cl)C=C(c3ccccc3)C1(Cl)C(Cl)=C2Cl` (stereo not drawn), the growth in [1] was 83.9%; in [2], 92.4%; in [3], 93.8%; in [4], 101%; in test [5], 88.6%; in test [6], 90.3%. Besides, the growth in test [7] is 90%; in test [8], 107%; in test [9], 116%; in [10] it was 98.9%; in test [11], 95.6%; in [12], 88.2%. The growth was 95.7% in test [18]; 115% in test [13]; 79.3% in test [15]; 99.8% in [16]; 109% in test [17].

Take `Cc1nc2cc(Nc3nc(Nc4ccc(F)cc4)nc(-c4cccs4)n3)ccc2n1Cc1ccccc1`: the growth in [1] is 18%; in test [2], -0.339% (active); in test [3] it was 37%; in test [4] it was 92%; in test [5], 51%; in test [6], 95.1%. Further, the growth in test [7] is 48.3%; in test [8] it was 66.7%; in test [9] it was 50.3%; in test [10], 57.3%; in test [11] it was 23.3%; in test [12], 69.5%. Also, the growth is 43.8% in test [18]; 68.1% in test [13]; 24.2% in [15]; 72.1% in [16]; 25.2% in [17].

`O=C1c2ccccc2-c2cn(Cc3ccccc3)c3cccc(c23)C1c1cccnc1` (stereo not drawn): the growth is 8.31% (active) in test [1]; 64.5% in test [2]; 57.9% in [3]; 75.9% in test [4]; 64.3% in [5]; 37.6% in test [6]. Besides, the growth in test [7] was 54.5%; in test [8] it was 2.21% (active); in test [9], 78.1%; in [10] it was 26.5%; in [11], 43%; in test [18], 6.45% (active). Also, the growth in test [13] was 30.8%; in test [14], 12.4%; in [15], 27.9%; in [16], 56.4%; in [17], 30.5%.

On to `COc1cc(CNCCCN2C(=O)c3ccc4c5c(ccc(c35)C2=O)C(=O)N(CCCNCc2cc(OC)c(OC)c(OC)c2)C4=O)cc(OC)c1OC`, for which the growth was -3.1% (active) in [1]; -18.5% (active) in test [2]; -52% (active) in test [3]; -67.7% (active) in test [4]; -97% (active) in [5]; -59.6% (active) in test [6]. In addition, the growth in test [7] was -51.2% (active); in [8], -27.7% (active); in test [9], -34.1% (active); in [10], 71.1%; in test [11], -56.9% (active); in test [18] it was -71.5% (active). Also, the growth in [13] was -69.8% (active); in [14], -58.1% (active); in test [15], -61.8% (active); in test [16] it was -92.4% (active); in test [17] it was -86.9% (active).
